# Bioassay records from PubChem.
# Dicer inh = blocks human Dicer maturation of pre-miR-21; Q9UPY3; cat-ELCCA pre-miR-21 Dicer processing, chemiluminescence; active compounds read high; z-score at 25 µM; hit rate 6% among 47,000; AID 1347074; in the data active means z-score above about 3, passing the limit was not always enough;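 further: plate controls were vehicle for no effect and no enzyme for full effect; higher signal means more uncleaved substrate so more Dicer inhibition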
# Target sequence (Q9UPY3 whole entry, looked up): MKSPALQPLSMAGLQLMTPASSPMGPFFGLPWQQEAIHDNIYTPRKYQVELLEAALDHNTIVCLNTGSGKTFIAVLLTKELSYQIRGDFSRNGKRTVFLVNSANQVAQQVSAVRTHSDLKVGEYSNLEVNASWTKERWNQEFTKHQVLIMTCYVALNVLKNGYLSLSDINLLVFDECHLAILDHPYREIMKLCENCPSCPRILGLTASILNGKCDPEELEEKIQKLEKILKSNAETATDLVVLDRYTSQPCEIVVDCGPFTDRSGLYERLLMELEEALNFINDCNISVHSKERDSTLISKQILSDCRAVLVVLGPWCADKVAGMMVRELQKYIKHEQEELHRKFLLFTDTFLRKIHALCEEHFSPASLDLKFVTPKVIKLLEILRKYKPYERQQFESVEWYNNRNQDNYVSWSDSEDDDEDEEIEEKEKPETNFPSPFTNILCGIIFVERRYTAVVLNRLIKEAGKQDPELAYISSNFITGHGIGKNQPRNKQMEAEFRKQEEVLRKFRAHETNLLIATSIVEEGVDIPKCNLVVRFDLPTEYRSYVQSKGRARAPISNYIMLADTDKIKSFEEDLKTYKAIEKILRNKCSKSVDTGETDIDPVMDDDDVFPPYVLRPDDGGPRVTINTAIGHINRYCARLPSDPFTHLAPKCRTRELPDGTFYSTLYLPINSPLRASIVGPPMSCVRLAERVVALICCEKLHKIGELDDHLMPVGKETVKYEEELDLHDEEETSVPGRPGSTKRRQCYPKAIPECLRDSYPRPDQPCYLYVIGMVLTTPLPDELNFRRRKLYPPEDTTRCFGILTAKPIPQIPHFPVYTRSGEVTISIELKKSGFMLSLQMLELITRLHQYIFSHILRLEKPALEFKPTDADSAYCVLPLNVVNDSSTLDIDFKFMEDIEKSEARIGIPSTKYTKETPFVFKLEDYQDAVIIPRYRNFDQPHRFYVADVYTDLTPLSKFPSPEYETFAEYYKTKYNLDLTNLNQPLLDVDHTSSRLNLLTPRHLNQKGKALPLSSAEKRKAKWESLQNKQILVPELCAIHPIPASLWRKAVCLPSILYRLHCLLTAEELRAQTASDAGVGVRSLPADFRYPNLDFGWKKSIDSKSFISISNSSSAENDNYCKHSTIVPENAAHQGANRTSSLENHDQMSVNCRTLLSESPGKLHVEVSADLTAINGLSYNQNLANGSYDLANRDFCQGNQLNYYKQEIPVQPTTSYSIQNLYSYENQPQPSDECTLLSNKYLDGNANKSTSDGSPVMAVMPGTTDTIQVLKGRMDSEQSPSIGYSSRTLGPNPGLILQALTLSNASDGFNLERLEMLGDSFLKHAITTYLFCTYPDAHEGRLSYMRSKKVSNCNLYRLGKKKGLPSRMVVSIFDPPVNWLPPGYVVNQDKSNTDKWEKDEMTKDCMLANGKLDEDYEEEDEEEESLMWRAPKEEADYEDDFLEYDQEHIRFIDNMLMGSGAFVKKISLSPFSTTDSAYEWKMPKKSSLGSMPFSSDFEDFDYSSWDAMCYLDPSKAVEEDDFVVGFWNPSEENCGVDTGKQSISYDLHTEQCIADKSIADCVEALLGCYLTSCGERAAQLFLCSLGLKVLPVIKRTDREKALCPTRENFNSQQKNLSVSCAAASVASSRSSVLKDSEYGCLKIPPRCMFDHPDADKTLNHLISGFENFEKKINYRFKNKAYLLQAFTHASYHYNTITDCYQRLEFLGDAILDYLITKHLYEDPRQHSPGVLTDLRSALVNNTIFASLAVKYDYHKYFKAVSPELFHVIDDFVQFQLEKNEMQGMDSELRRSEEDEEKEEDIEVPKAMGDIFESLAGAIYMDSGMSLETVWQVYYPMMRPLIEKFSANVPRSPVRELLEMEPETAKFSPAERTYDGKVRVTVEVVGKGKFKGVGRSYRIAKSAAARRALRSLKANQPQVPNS
# * marks the source's active call; other numbers are inactive results. Only a selection was taken, and hits are over-represented in it overall.
SMILES,Dicer inh
Cc1nc(C(F)(F)F)nc(Sc2n[nH]c(-c3cc(Cl)cc(Cl)c3)n2)c1C,-0.61
COc1ccc(NS(=O)(=O)c2ccc(Br)cc2)cc1,2.27
COCCN1C(=O)C(=O)/C(=C(\O)c2ccc3c(c2)CC(C)O3)C12C(=O)N(C)c1ccccc12 (stereo not drawn),0.81
O=C(O)C1C2C=CC3(CN(Cc4ccccc4)C(=O)C13)O2 (stereo not drawn),3.2*
COC(=O)CSc1cc(C(F)(F)F)nc2c(C(=O)OC)scc12,-0.92
O=C1ON=C(c2ccccc2)/C1=C/c1ccc(Cl)cc1,0.56
COc1ccc2ccccc2c1Br,-1.28
CN1CCN(Cc2c(O)ccc3c(=O)c(-c4cccc(Cl)c4)c(C(F)(F)F)oc23)CC1,-0.98
COc1ccc(C2/C(=C(\O)c3ccc(F)cc3)C(=O)C(=O)N2Cc2cccnc2)cc1 (stereo not drawn),-2.42
Cc1nn2c3ccccc3n(C)c2c1C(N)=O,0.83
Cc1cc(O)c(C(C)C)cc1NC(=O)c1cc(C(C)(C)C)oc1C,-0.29
CCOC(=O)C1CCN(S(=O)(=O)c2sc(Cl)cc2Br)CC1,-0.45
O=C(COC(=O)c1cc2ccccc2cc1OC(=O)c1ccc(Cl)cc1)c1ccccc1,-0.71
CCn1c(=S)[nH]c2sc(C)c(C)c2c1=O,-1.06
CN(C)c1ccc(NC2CC(=O)N(c3ccc(F)cc3)C2=O)cc1 (stereo not drawn),-1.65
COCCCN1C(=O)C(=O)/C(=C(/O)c2ccc(C)cc2)C1c1ccc(C(C)C)cc1 (stereo not drawn),-0.97
COc1ccc2c(c1)CCc1sc(/N=C/c3ccc(C(F)(F)F)cc3)nc1-2,-0.89
CCOc1ccc(S(=O)(=O)Nc2cc(C)ccn2)cc1,-1.12
Cc1ccc(S(=O)(=O)N2CCCCC2)cc1-c1nnc2c3ccccc3c(C)nn12,1.08
O=C(CC1(O)C(=O)N(Cc2ccc(Cl)cc2)c2ccccc21)c1ccc2c(c1)OCO2 (stereo not drawn),2.38
O=C1CCOc2cc3c(cc21)C(=O)CCO3,3.61*
COc1cccc(C2(O)CCSc3ccccc32)c1 (stereo not drawn),-2.72
Cc1ccc(S(=O)(=O)Nc2ccccc2Sc2ncnc3c(C)csc23)cc1,-2.39
CCOC(=O)C1=C(O)CCN(C)C1,13.6*
O=C(CN1C(=O)c2cccc3cccc(c23)C1=O)N1CCOCC1,0.47
SMILES,Dicer inh
CC(C)c1nnc(NC(=O)CCCC(=O)O)s1,-1.03
CCOC(=O)Cc1nc2ccccc2[nH]1,2.82
COCc1cc(C)nc2sc(C(=O)N3CCCC3)c(N)c12,3.92*
CN(C)/C=N/c1nc2ccc(F)cc2s1,-0.36
Cc1cccc(N2C(=O)CC(n3ccnc3)C2=O)c1C (stereo not drawn),3.53*
COc1cc(C2C(C(=O)OC(C)C)=C(C)Nc3nc4ccccc4n32)ccc1O (stereo not drawn),2.85
Cc1ccc2c(c1)-c1cc(C)nn1C(c1cc(C)ccc1O)N2 (stereo not drawn),1.01
Cc1nn2c(=O)c(NC(=O)c3ccc(F)cc3)cnc2s1,-2.35
O=C1C(=O)N(CCCN2CCOCC2)C(c2cccnc2)/C1=C(\O)c1ccc(F)cc1 (stereo not drawn),3.45*
Cn1c(=O)c2c(nc(SCC(=O)NC(C(=O)O)(c3ccccc3)c3ccccc3)n2C)n(C)c1=O,1.27
O=C1/C(=C\c2ccccc2)N=C(c2ccccc2)N1c1ccccc1,-0.09
Cc1ccc(-c2n[nH]c(=O)c3ccccc23)cc1S(N)(=O)=O,-0.34
CCCN1C(=O)C(O)(CC(=O)c2cc(OC)ccc2OC)c2cc(Br)ccc21 (stereo not drawn),-0.9
O=C1CC(c2cn(Cc3ccccc3)c3ccccc23)C(=O)N1c1ccc(O)cc1 (stereo not drawn),5.56*
Cc1cc2oc(=O)sc2cc1NS(=O)(=O)c1cccc2cccnc12,-3.6
CCOC(=O)c1sc(SC)nc1NC(=O)C(Cl)Cl,0.94
CCSCCOC(=O)C1=C(C)NC2=C(C(=O)CCC2)C1c1ccc(-c2ccccc2)cc1 (stereo not drawn),-0.43
COc1ccc(-c2cn3ccccc3n2)cc1Br,1.1
CCOc1cc(C2Nc3c(C)cccc3-c3cc(C)nn32)ccc1O (stereo not drawn),3.63*
Cc1nn2c(=O)c(NC(=O)c3ccc(Cl)cc3)cnc2s1,-0.21
Cc1noc(C(F)(F)F)c1C(=O)O/N=C(\N)c1cccc(C(F)(F)F)c1,-1.49
N=Cc1cc(-c2ccccc2)oc1S,-1.4
COc1ccc(C2CC(=O)C3=C(C2)Nc2ccccc2NC3c2ccc(OC(C)=O)cc2)cc1OC (stereo not drawn),-0.1
COc1cccc(-c2nnc(SCC(=O)O)o2)c1,-0.57
O=C1c2cccc3c(N4CCOCC4)ccc(c23)C(=O)N1c1ccc(Cl)cc1,0.35
SMILES,Dicer inh
COc1ccc(Cl)cc1NC(C)=O,0.03
CCc1ccc(S(=O)(=O)Nc2ccc(-c3cn4cccc(C)c4n3)cc2)cc1,7.21*
O=C(CSC1=NCCS1)Nc1nccs1,3.97*
CCN(C(=O)c1cnccc1C(F)(F)F)c1cccc(C)c1C,-0.66
O=C1CCCc2nc3c(cc21)C(=O)CCC3,3.99*
O=c1c2ccccc2c2n[nH]c(O)c3ccc(=NC4CCCCC4)c1c32,-0.55
Cc1nc2ccc(Br)cc2c(=O)n1-c1ccccc1N1CCCCC1,-0.17
COC(=O)C1=C(C)NC2=C(C(=O)CC(C)(C)C2)C1c1ccccc1OC (stereo not drawn),2.81
CC(C)N1C(=O)C(=O)c2ccccc21,-1.69
Cc1cc2n(n1)C(c1cc(Br)ccc1O)Nc1ccccc1-2 (stereo not drawn),4.63*
O=C(Cn1nc2sc3ccccc3n2c(=O)c1=O)c1ccc(Cl)cc1,7.1
CCSCCOC(=O)C1=C(C)NC2=C(C(=O)CCC2)C1c1ccccc1OCc1ccccc1 (stereo not drawn),5.99*
CCCc1nc(N)c(C#N)c(-c2cccs2)c1CC,0.67
O=C1CC(c2c[nH]c3ccccc23)C(=O)N1c1ccccc1 (stereo not drawn),1.2
Fc1ccc(-c2nc3ncccc3o2)cc1,3.27*
COc1ccc(-n2ccsc2=S)cc1,4.69*
Cc1ccc2oc(=O)n(Cc3ccccc3OC(C)C)c2c1,5.1*
CN(C(=O)c1cnccc1C(F)(F)F)c1nc2cc(Cl)ccc2s1,-0.37
CN1C(=O)C2(/C(=C(/O)c3ccc(F)cc3)C(=O)C(=O)N2CCN2CCOCC2)c2ccccc21 (stereo not drawn),-0.71
Cc1onc(-c2ccccc2)c1C(=O)Nc1sc2c(c1C#N)CCC(C)C2 (stereo not drawn),4.72*
O=C(Nc1ccccc1)Nc1cccc(NC(=O)Nc2ccccc2)c1F,-0.34
O=c1[nH]c2ccc(NCc3ccc4c(c3)OCO4)cc2[nH]1,-0.48
COc1ccc(-c2nnc(SCCC(=O)O)o2)cc1,-0.26
Fc1ccc(CSc2nc3ncc(Br)cc3[nH]2)c(Cl)c1,0.89
O=[N+]([O-])c1cnc(Sc2n[nH]c(-c3ccc(Cl)cc3)n2)s1,-2.59
O=C(c1cc2n(n1)C(C(F)(F)F)CC(c1ccco1)N2)N1CCN(c2ccccn2)CC1 (stereo not drawn),-0.69
COc1ccc(C2C(C#N)=C(N)Oc3ccc4ccccc4c32)cc1 (stereo not drawn),1.09
O=C(O)c1cc(NCc2ccc3c(c2)OCO3)ccc1N1CCOCC1,2.76
